KLK7 zymogen act – proKLK7 (human) activation, primary screen; P49862; purified proKLK7, EDANS-DABCYL substrate fluorescence; 100% is mature enzyme control, 0% vehicle; activation, % at 7 µM; actives 0.9% (n = 370,000);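 active = activation above the mean of all tested compounds plus 3 SD, computed per campaign excluding outliers beyond control limits, cut at about 13% in these data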
V-ATPase pHluor – alters yeast V-ATPase proton transport. S. cerevisiae, pHLuorin cytosolic pH fluorescence. response, % at 10 µM. actives 0.37% (n = 350,000). AID 504577; in the data active = response mostly above about 7.3%, no sharp cut-off; inactive = mostly below about 5.4%; note: actives read high
ADAM17 inh – inhibitors of human ADAM17; P78536; recombinant ADAM17, EDANS/DABCYL FRET peptide cleavage; inhibition, % at 6.95 µM; actives 0.83% (n = 370,000);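 active = inhibition above the mean of compounds lying between control limits plus 3 SD, set per campaign, cut at about 8.5% in these data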;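 note: 0% = DMSO-only wells as the low control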
Target sequence (P78536 215-824 limits assumed): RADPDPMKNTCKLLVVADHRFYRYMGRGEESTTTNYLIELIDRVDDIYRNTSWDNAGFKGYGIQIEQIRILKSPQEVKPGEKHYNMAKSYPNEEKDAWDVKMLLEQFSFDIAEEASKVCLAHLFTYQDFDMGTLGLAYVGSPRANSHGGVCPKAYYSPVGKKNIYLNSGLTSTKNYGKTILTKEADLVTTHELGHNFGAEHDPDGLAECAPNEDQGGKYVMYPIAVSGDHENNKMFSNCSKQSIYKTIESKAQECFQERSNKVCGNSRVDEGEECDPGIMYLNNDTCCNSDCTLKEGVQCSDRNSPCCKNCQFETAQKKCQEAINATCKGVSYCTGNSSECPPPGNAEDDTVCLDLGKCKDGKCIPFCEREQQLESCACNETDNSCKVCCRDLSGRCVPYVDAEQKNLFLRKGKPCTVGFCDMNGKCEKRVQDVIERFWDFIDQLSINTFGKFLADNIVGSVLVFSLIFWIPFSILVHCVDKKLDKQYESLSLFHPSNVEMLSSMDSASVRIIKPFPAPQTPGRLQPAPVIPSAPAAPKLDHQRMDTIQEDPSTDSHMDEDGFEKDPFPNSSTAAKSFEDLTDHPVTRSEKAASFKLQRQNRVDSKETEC
ADAM10 inh – ADAM10 inhibition, QFRET primary screen | actives 0.62% (n = 370,000) | recombinant ADAM10, EDANS/DABCYL FRET peptide cleavage, 3 h | inhibition, % at 7 µM | AID 720582;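 active = inhibition above a per-campaign cutoff equal to the mean of compounds falling between control-based bounds plus 3 SD, cut at about 20% in these data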;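 note: 0% = DMSO wells while the 100% control is not disclosed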
KLK7 act conf – confirmation of human kallikrein-7 zymogen activators | shares compounds with KLK7 zymogen act | purified proKLK7, EDANS-DABCYL substrate fluorescence; scaled: vehicle 0, mature enzyme 100 | actives 68% (n = 3,200) | activation, % at 7 µM;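 active = activation, as change over the incubation, above the mean of all tested compounds plus 3 SD, cut at about 13% in these data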
EDANS-DABCYL int – optically interferes with EDANS-DABCYL signal, flagging KLK7 hits | shares compounds with KLK7 zymogen act | EDANS-DABCYL substrate fluorescence interference, no enzyme, 4 h; solvent 0%, active enzyme control 100% | activation, % at 7 µM | actives 80% (n = 3,200) | AID 686952;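 active = activation above the all-compound mean plus 3 SD, ignoring values outside control-based bounds, cut at about 4.8% in these data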;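 note: value is the 4 h activation minus the activation read at time zero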
EDANS interf – optically interferes with EDANS-DABCYL fluorescence, kallikrein-7 activator counter-screen. shares compounds with KLK7 zymogen act. EDANS-DABCYL peptide fluorescence interference, no enzyme. EC50, µM. actives 20% (n = 250). AID 720493;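 active = compounds that raise the fluorescence signal in this interference counterscreen, with EC50 at or below 10 µM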;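 note: intact quenched peptide substrate alone read at 355 nm excitation and 520 nm emission; signal is fluorescence gain from T0 to T4 after four hours at room temperature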
* = called active by the depositor; i = inactive; · = not tested or not shown. Hits are enriched below; roughly 2.3% of the tested compounds scored in any of these assays.

SMILES	KLK7 zymogen act	V-ATPase pHluor	ADAM17 inh	ADAM10 inh	KLK7 act conf	EDANS-DABCYL int	others
COc1ccc(C2(c3ccc(OC)cc3)NC(=O)N(CC(=O)Nc3ccccc3C)C2=O)cc1	0.4	-1.5	1.4	7.3	·	·
CC1CCN(C(=O)COC(=O)c2ccccc2NCCO)CC1	21.4*	·	-413.9	i	25.8*	22.4*
Cc1sc(-c2ccncc2)nc1OC(=O)c1ccccc1	19.1*	-3.1	3.2	-19.8	33.8*	28.9*
COc1ccc(N(CC(=O)Nc2ccc(C)cn2)S(=O)(=O)c2c(C)noc2C)cc1	16.0*	-4.9	1.0	6.0	0.7	0.3
C=CS(=O)(=O)c1c2cc(OC)ccc2nc2ccc(OC)cc12	21.7*	-7.4	-199.0	i	-35.9	-29.1
CCn1c2ccccc2c2cc(NC(=O)COC(=O)c3cc(F)ccc3C)ccc21	-0.1	·	-1.5	-2.5	·	·
O=C(Nc1cccc(S(=O)(=O)NC2=NCCC2)c1)c1cc(-c2ccco2)nc2ccccc12	-11.6	1.3	-141.4	-457.7	·	·
CC(NC(=O)C(NC(=O)OCc1ccccc1)C(C)O)C(=O)OCc1ccccc1 (stereo not given)	0.2	·	-0.2	-0.8	·	·
O=C(Nc1ccccc1)c1ccc(F)c(S(=O)(=O)N2CCOCC2)c1	0.5	3.6	-4.6	-2.0	·	·
C[C@@H]1ON(C)[C@H]2C[C@H]3c4cc(Br)ccc4CCN3C[C@@H]12	0.0	·	-12.7	-29.2	·	·
CCOC(CCNC(=O)c1cc(-c2cccs2)nc2ccccc12)OCC	32.2*	0.3	i	i	9.2	9.8*
O=C(NCc1ccco1)OC1CCC12CCC(c1ccccc1)CC2 (stereo not given)	·	·	7.7	16.7	·	·
COCCCn1c(=N)c(C(=O)NCC2CCCO2)cc2c(=O)n3ccccc3nc21 (stereo not given)	33.3*	-60.2	-413.3	i	10.5	15.2*
CNc1ccc(/C=C\CCCO)cn1	16.2*	·	-340.2	i	15.1*	18.3*
Cc1ccc2nc(NCC(=O)O)nc(-c3ccccc3)c2c1	14.2*	5.3	-167.1	i	28.5*	15.5*	EDANS interf=>69.5
COC(=O)[C@]12C[C@H](CC(=O)N3CCC(c4ccccc4)CC3)C(=O)N(Cc3ccc(Cl)cc3Cl)C1=C[C@H](COCc1ccccc1)O[C@@H]2C	0.0	·	1.6	2.0	·	·
COc1cc(/C=C2/NC(=O)N(CC(=O)Nc3cccc(C)c3)C2=O)ccc1OCC(N)=O	146.3*	2.1	-8.9	-26.4	50.4*	53.8*
CCCCN(CC)CCNC(=O)c1cc2c(=O)n(CC)c3ccccc3c2s1	14.0*	0.9	-256.5	i	-1.3	-3.4
CNc1cncc(-c2ccc(OCCCN(C)C)nc2)n1	51.4*	·	i	i	59.4*	71.5*
Cc1cc(C)nc(NC(=S)N2CCN(c3ncc(C(F)(F)F)cc3Cl)CC2)c1	·	·	-1.9	4.7	·	·
COC(=O)[C@]12C[C@H](CC(=O)NCC3CCCCC3)C(=O)N(Cc3ccco3)C1=C[C@H](C(C)C)O[C@@H]2C1CC1	0.1	·	-0.6	0.3	·	·
CCOC(=O)c1[nH]c2ccc(OC)cc2c1NC(=O)CCN1CCCC(C)C1 (stereo not given)	26.6*	3.7	-81.0	-226.2	8.9	2.8
O=C(Nc1c(F)cccc1F)C(c1ccccc1)c1ccccc1	0.3	-3.5	-7.2	-1.1	·	·
Cn1c(=O)c2cc(NC(=S)NC3CC3)ccc2n1Cc1ccc(F)cc1	13.7*	·	-157.2	i	9.3	13.7*
COC(=O)C1CN(Cc2ccccc2)CCS(=O)(=O)N1Cc1cn(Cc2ccc(F)cc2)nn1 (stereo not given)	-0.5	·	0.8	2.7	·	·
SMILES	KLK7 zymogen act	V-ATPase pHluor	ADAM17 inh	ADAM10 inh	KLK7 act conf	EDANS-DABCYL int	others
CNC(=O)OCc1cocc1COC(=O)NC	42.5*	·	0.8	1.3	0.3	0.3
Cc1ccc(-n2nc3ccc(N)cc3n2)c(C)c1	40.1*	3.5	-228.1	i	76.6*	76.3*
CCCc1nc2c(C)cc(Br)cn2c1Cc1ccccc1OC	-1.0	·	-9.1	-30.9	·	·
O=C(N[C@@H](Cc1cccnc1)C(=O)N1CCC[C@H]1C(=O)NC1CCCC1)C1CC1	-0.3	·	-6.8	-12.1	·	·
O=C(O)c1ccc(/C=N/NC(=O)c2cc(-c3cccs3)nc3ccccc23)cc1	23.2*	-2.6	-205.9	i	28.5*	20.6*	EDANS interf=i
CN1C=CC2=C(C#N)C(N)C(C#N)(C#N)[C@H](c3ccccc3)[C@H]2C1 (stereo not given in full)	38.9*	-3.8	-224.2	i	22.0*	18.1*	EDANS interf=>69.5
N#CC1=C(SCC(=O)c2cc3ccccc3oc2=O)NC(=O)C(C#N)C12CCCC2 (stereo not given)	27.0*	11.1	-42.2	-155.0	54.8*	53.8*
CC1=C(C(=O)OCC2CCCO2)C(c2ccncc2)C2=C(CC(C)(C)CC2=O)N1 (stereo not given)	13.0*	-2.2	-163.3	-486.9	21.3*	29.3*
Cc1ccc(NCCC(=O)c2ccc(Br)cc2)cc1	0.6	1.2	-4.0	-1.8	·	·
C=C(C)[C@H]1CC=C(C)/C(=N/NC(=O)CNc2ccccc2OC)C1	-1.0	0.4	2.0	10.9	·	·
O=C(CSc1nnc2ccc(-c3ccc(F)cc3)nn12)NCC1CCCO1 (stereo not given)	2.6	-0.8	-27.4	-70.2	·	·
COc1ccc(CNC(=O)C2CCCN(c3nc4ccccc4o3)C2)cc1 (stereo not given)	0.4	·	-2.7	-14.2	·	·
CNc1cncc(-c2ccoc2)n1	20.3*	·	i	i	28.1*	30.4*
NS(=O)(=O)c1ccc(CNS(=O)(=O)c2cc(Cl)ccc2Cl)cc1	0.1	-3.3	-1.9	-4.4	·	·
N#CCSc1nnc(CNc2ccc(F)cc2)o1	0.0	-4.5	4.2	11.7	·	·
COc1ccc(C2NC(=O)c3ccccc3N2)c(OC)c1OC (stereo not given)	32.7*	-1.3	i	i	45.2*	47.2*
COC(=O)[C@H]1[C@H](CCc2ccccc2)NC(=O)N(Cc2ccccc2)[C@@H]1C	0.4	0.5	-1.8	5.6	·	·
COc1cccc(/C=C2\CC3(OC(=O)c4ccccc4)CCCN2C3)c1 (stereo not given)	0.3	·	4.5	7.6	·	·
CCCCC(CC)CO (stereo not given)	-0.1	3.4	-0.5	-8.0	·	·

Source: PubChem BioAssay
